# Bioassay records: PubChem BioAssay, Broad Institute
# This excerpt belongs to a sample that is enriched for hits.
# Tg IFNy HTS = T. gondii growth inhibition under IFN-gamma | Toxoplasma gondii growth in IFN-gamma-treated host cells; stronger effect = lower value | activity change, negative = inhibition, % (concentration not given with the values) | 69,000 compounds, 3.8% hits; in the data active means activity change below about -70%, passing the limit was not always enough;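 further: host cells are HeLa cells infected with Toxoplasma gondii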
# Numbers stand for hits; – = inactive; ! = a repeat was not active.
SMILES,Tg IFNy HTS
C=CCN(Cc1cccnc1)C(=O)c1nc2ccccc2s1,–
Cc1c(Cl)cccc1NC(=O)CC(=O)N1CCCCC1c1cccnc1 (centres undefined),–
Cc1nc(C(C)NC(=O)Cc2[nH]nc3ccccc23)n[nH]1 (centres undefined),–
COc1c2ccoc2cc2oc(=O)ccc12,-87!
CS(=O)(=O)c1ccc(-c2ccc(C(=O)N3CCOCC3)o2)cc1,–
COc1c(C)c2c(c(O)c1C/C=C(\C)CCC(=O)OCCN1CCOCC1)C(=O)OC2,-76.1
CCOc1cc2c(cc1CN1CC3CCCC(C1)C3(O)c1ccc(C)cn1)OC(C)C2 (centres undefined),–
CC(C)(C#N)c1ccc(N2C(=O)OCc3cnc4ccc(-c5cnc6ccccc6c5)cc4c32)cc1,-85.0
CC(=O)c1[nH]c(C)c(C(=O)N2CCC(O)(c3ccc(C)cn3)CC2)c1C,–
O=C(NC(=O)c1ccccc1F)OCc1ccc(Cl)cc1Cl,–
O=C(c1cccnc1)N1CCc2c([nH]c3ccccc23)C1c1ccc(F)cc1 (centres undefined),–
Cc1nc2c(Cl)cc(Cl)cc2c2nc(N)nn12,-92
Cc1cc(C)n(Cc2nc(-c3ccc(NC(=O)c4ccc(F)c(F)c4)cc3)oc2C)n1,–
OC(COc1ccc(F)cc1)(c1ccc(Cl)cc1)c1ccc(Cl)cc1,-99
O=C1CSC(=O)N1C/C=C/CN1C(=O)CSC1=O,–
N[C@@H]1CCCCN(c2c(F)cc3c(=O)c(C(=O)O)cn(C4CC4)c3c2Cl)C1,–
OC(CCl)CN1CC[N+]2(CC1)CC[N+]1(CCN(CC(O)CCl)CC1)CC2 (centres undefined),–
COc1cccc(-c2nc(Cn3nnc(C(=O)Nc4cccc(C)c4C)c3C)c(C)o2)c1OC,–
COc1ccccc1-c1nc(Cn2nnc(-c3nc(-c4ccc(SC)cc4)no3)c2C)c(C)o1,–
Cn1c(=O)c2c(nc(CN3CCc4ccccc4C3)n2Cc2ccccc2F)n(C)c1=O,-79.2
CCN1c2cc(C)ccc2-n2cccc2C12CCN(C(=O)NCCc1ccccc1)CC2,–
O=C(O)C1(Cc2ccc(-c3cccnc3)cc2)CCNCC1,–
O=C(CCN1CCOCC1)c1cc2ccc(-c3cccc(Cl)c3)cn2c1-c1cocn1,–
O=C1COC2(CCN(Cc3ccncc3)CC2)CN1Cc1ccccn1,–
CCOC(=O)c1ccccc1NCn1nc(-c2ccccc2Br)oc1=S,–
SMILES,Tg IFNy HTS
CN(CCCc1ccco1)S(=O)(=O)c1ccc2[nH]c(=O)ccc2c1,–
C/C(=N\N=C1\NC(=O)C(CC(=O)Nc2ccc(Cl)cc2)S1)c1ccco1 (centres undefined),–
O=C(Cn1ncc2c(N3CCN(c4ccccn4)CC3)ncnc21)Nc1ccccc1C(F)(F)F,–
Nc1ncc(C(=O)N2CCCC(CCc3ccc(F)cc3)C2)c(-c2ccccc2)n1 (centres undefined),–
CC(=O)N1CCc2onc(C(=O)N3CCCC3)c2C1,–
Cc1nc2ncccn2c1C(=O)N1CCCC(C(=O)c2ccc3c4c(cccc24)CC3)C1 (centres undefined),–
CC(Cc1cccnc1)Nc1nccc(-c2cnn(-c3ccccc3F)c2)n1 (centres undefined),-71.7
Cc1oc(-c2ccc(OC(C)C)cc2)nc1CSc1nc2c(=O)[nH]cnc2n1C,–
COCC1c2nnn(C)c2CCN1C(=O)Cc1cccc(F)c1 (centres undefined),–
CCN(Cc1ccncc1)C(=O)c1cc(C)c(C)c(S(N)(=O)=O)c1,–
Fc1ccc(C(c2ccccc2)(c2ccccc2F)n2ccnc2)cc1 (centres undefined),-71
CCc1ccc(S(=O)(=O)N2Cc3c(CN4CCCCC4)nn(C)c3C2)cc1,–
CCC1=N[C@@]2(CC[C@@H]3CN(c4ncc(C)cn4)C[C@H]32)C(=O)N1CCOC,–
Nc1cc(C(=O)NCC(c2ccc(Cl)cc2)N2CCCC2)[nH]n1 (centres undefined),–
Cc1ccc(S(=O)(=O)N2Cc3c(CN4CCCCC4)nn(C)c3C2)cc1F,–
O=C(NCCc1ccncc1)c1cccc2[nH]cc(CN3CCSCC3)c12,–
Cn1cnc2cc(C(=O)Nc3cnc4n3CCCC4)cnc21,–
COc1ccccc1-c1cc2c(=O)n(Cc3nc(-c4cccc(Cl)c4)oc3C)ccn2n1,–
Cc1nc2ncccn2c1C(=O)NCc1cnn(-c2cccc(F)c2)c1,–
COc1ncc(C(=O)N2CCC(O)(c3ccc(C)cn3)CC2)cn1,–
